Like-named read-outs stand apart in the source and are kept apart here.
Key:
Parameters in all cases: species or system human, MV4-11 + K-562 + COLO205 + SK-N-BE2 + OVCAR-8
ACAD11 = details: read-out: apparent Kd, compound concentrations: 100 nM and 1000 nM (sheet 'Samples'), n = 1
ACVR1 = details: read-out: apparent Kd, n = 1
FGFR1 = details: read-out: apparent Kd, compound concentrations: 100 nM and 1000 nM (sheet 'Samples'), n = 1
JAK1 = details: read-out: apparent Kd, n = 1
ULK3 = details: read-out: apparent Kd, compound concentrations: 100 nM and 1000 nM (sheet 'Samples'), n = 1
ATR = details: read-out: apparent Kd; compound concentrations: 100 nM and 1000 nM (sheet 'Samples'), CATDS: 6.4256483449106902E-3; n = 1
CDK5 = details: read-out: apparent Kd, compound concentrations: 100 nM and 1000 nM (sheet 'Samples'), n = 1
IRAK4 = details: read-out: apparent Kd, n = 1
JAK2 = details: read-out: apparent Kd, compound concentrations: 100 nM and 1000 nM (sheet 'Samples'), n = 1
MAP4K1 = details: read-out: apparent Kd, n = 1
MAPKAPK2 = details: read-out: apparent Kd, compound concentrations: 100 nM and 1000 nM (sheet 'Samples'), n = 1
PIK3CA = details: read-out: apparent Kd, n = 1
PRKCB = details: read-out: apparent Kd, n = 1
DJA1 = system: T1, DJA1; details: read-out: apparent Kd, compound concentrations: 100 nM and 1000 nM (sheet 'Samples'), n = 1
T1 construct: gene DNAJA1

CDC7 = details: read-out: apparent Kd; compound concentrations: 100 nM and 1000 nM (sheet 'Samples'), CATDS: 4.24338957308735E-2; n = 1
CDK6 = details: read-out: apparent Kd, n = 1
ICK = details: read-out: apparent Kd, n = 1
NLK = details: read-out: apparent Kd; compound concentrations:100 nM and 1000 nM (sheet 'Samples'); n = 1
NQO2 = details: read-out: apparent Kd, n = 1
STK26 = details: read-out: apparent Kd; compound concentrations: 100 nM and 1000 nM (sheet 'Samples'), CATDS: 1.6966130459451799E-2; n = 1
[1] = compound concentrations:100 nM and 1000 nM (sheet 'Samples')

O=C1N=C(NCCc2ccc(Cl)cc2)S/C1=C\c1ccc2ncccc2c1 [RO4498479-000]
potency estimated from few doses (ACAD11; CATDS: 8.46933106207029E-3): 852 nM
potency estimated from few doses (ACVR1; compound concentrations: 100 nM and 1000 nM (sheet 'Samples'), CATDS: 7.5426922392671601E-3): 1230 nM
potency estimated from few doses (FGFR1; CATDS: 8.1769993071202692E-3): 946 nM
potency estimated from few doses (JAK1; compound concentrations: 100 nM and 1000 nM (sheet 'Samples'), CATDS: 7.5180270628035497E-3): 1240 nM
potency estimated from few doses (ULK3; CATDS: 8.2720873677068606E-3): 913 nM

Cn1ncc2c(N)ncnc21 [SKF-18267]
potency estimated from few doses (ACAD11; CATDS: 4.0481268472205602E-3): 1300 nM
potency estimated from few doses (ACVR1; compound concentrations: 100 nM and 1000 nM (sheet 'Samples'), CATDS: 5.7443356978904197E-3): 627 nM
potency estimated from few doses (ATR): 516 nM
potency estimated from few doses (CDK5; CATDS: 4.5442394594478004E-3): 993 nM
potency estimated from few doses (FGFR1; CATDS: 4.74692919335207E-3): 905 nM
potency estimated from few doses (IRAK4; compound concentrations: 100 nM and 1000 nM (sheet 'Samples'), CATDS: 3.8610933772381499E-3): 1460 nM
potency estimated from few doses (JAK1; compound concentrations: 100 nM and 1000 nM (sheet 'Samples'), CATDS: 4.8033962123192799E-3): 883 nM
potency estimated from few doses (JAK2; CATDS: 4.4372825621257503E-3): 1050 nM
potency estimated from few doses (MAP4K1; compound concentrations: 100 nM and 1000 nM (sheet 'Samples'), CATDS: 5.1468947283468203E-3): 769 nM
potency estimated from few doses (MAPKAPK2; CATDS: 4.1039976146892603E-3): 1250 nM
potency estimated from few doses (PIK3CA; compound concentrations: 100 nM and 1000 nM (sheet 'Samples'), CATDS: 3.6748488763129201E-2): 53.3 nM
potency estimated from few doses (PRKCB; compound concentrations: 100 nM and 1000 nM (sheet 'Samples'), CATDS: 3.7264433576920599E-3): 1610 nM
potency estimated from few doses (ULK3; CATDS: 5.6428686263863704E-3): 647 nM

CCn1c(-c2nonc2N)nc2c(C#CCN)ncc(OCCCN)c21.O=C(O)C(F)(F)F [GSK561866B]
potency estimated from few doses (JAK2; CATDS: 0.29802313015986498): 12.9 nM

COc1cccc2c(-c3ccncc3)c(-c3ccc(F)cc3)nn12 [GW468513X]
potency estimated from few doses (DJA1; CATDS: 3.8361892236094597E-2): 1520 nM
potency estimated from few doses (MAPKAPK2; CATDS: 0.11200666699730499): 80.6 nM

O=C(O)C(F)(F)F.O=C(O)C(F)(F)F.O=c1[nH]ccc2nc(N[C@@H]3CCCNC3)nc(Nc3ccc(S(=O)(=O)N4CCOCC4)cc3)c12.O=c1[nH]ccc2nc(N[C@@H]3CCCNC3)nc(Nc3ccc(S(=O)(=O)N4CCOCC4)cc3)c12 [GSK2177277A]
potency estimated from few doses (ACVR1; compound concentrations: 100 nM and 1000 nM (sheet 'Samples'), CATDS: 7.8898197775333495E-3): 605 nM
potency estimated from few doses (CDC7): 14.6 nM
potency estimated from few doses (CDK5; CATDS: 6.6467271298615597E-3): 1280 nM
potency estimated from few doses (DJA1; CATDS: 6.2286028327955796E-3): 1850 nM
potency estimated from few doses (JAK2; CATDS: 4.8200913683498499E-2): 12.1 nM
potency estimated from few doses (MAP4K1; compound concentrations: 100 nM and 1000 nM (sheet 'Samples'), CATDS: 2.52445457055663E-2): 34.1 nM
potency estimated from few doses (PRKCB; compound concentrations: 100 nM and 1000 nM (sheet 'Samples'), CATDS: 6.2704651327109501E-3): 1770 nM
potency estimated from few doses (ULK3; CATDS: 1.28018633148979E-2): 140 nM

CNCC#Cc1c(F)ccc2c1/C(=C/c1[nH]ccc1OC)C(=O)N2.Cl [RO0281601-001]
potency estimated from few doses (CDK6; compound concentrations: 100 nM and 1000 nM (sheet 'Samples'), CATDS: 2.2252804154739798E-2): 1820 nM
potency estimated from few doses (ICK; compound concentrations: 100 nM and 1000 nM (sheet 'Samples'), CATDS: 2.2639550880060699E-2): 1700 nM
potency estimated from few doses (JAK1; compound concentrations: 100 nM and 1000 nM (sheet 'Samples'), CATDS: 3.3581024780386999E-2): 520 nM
potency estimated from few doses (MAP4K1; compound concentrations: 100 nM and 1000 nM (sheet 'Samples'), CATDS: 2.76705176427572E-2): 879 nM

CN(C)CC(O)COc1ccc(Nc2nccc(-c3cnn4nc(N5CCOCC5)ccc34)n2)cc1 (stereo not shown) [GW767488X]
potency estimated from few doses (ACVR1; [1]): 455 nM
potency estimated from few doses (CDK6; [1]): 1050 nM
potency estimated from few doses (ICK; [1]): 1720 nM
potency estimated from few doses (IRAK4; [1]): 1630 nM
potency estimated from few doses (NLK): 2180 nM
potency estimated from few doses (NQO2; [1]): 1230 nM

COc1cc(Nc2nccc(-c3cnn4ncccc34)n2)cc(OC)c1 [GW801372X]
potency estimated from few doses (ACVR1; compound concentrations: 100 nM and 1000 nM (sheet 'Samples'), CATDS: 2.2901948138858801E-2): 739 nM
potency estimated from few doses (ICK; compound concentrations: 100 nM and 1000 nM (sheet 'Samples'), CATDS: 7.2296176142385704E-2): 49.6 nM
potency estimated from few doses (STK26): 2340 nM

COc1cc(Nc2nccc(N3CCC(NC(=O)c4cccc(NC(C)=O)c4)C3)n2)cc(OC)c1OC (stereo not shown) [GSK1379754A]
potency estimated from few doses (ULK3; CATDS: 9.2169068852455793E-2): 1390 nM

CCn1c(-c2nonc2N)nc2c(C#CC(C)(C)O)nc(O[C@@H](CN)c3ccccc3)cc21.O=C(O)C(F)(F)F [GSK1007102B]
potency estimated from few doses (PRKCB; [1]): 111 nM

O=C(O)C(F)(F)F.O=c1[nH]ccc2nc(N[C@@H]3CCNC3)nc(Nc3cc(Cl)cc(Cl)c3)c12 [GSK2188764A]
potency estimated from few doses (MAP4K1; [1]): 1030 nM

CN(c1ccc(NC(=O)NCCN2CCOCC2)cc1)c1ccnc(Nc2ccc(CS(C)(=O)=O)cc2)n1.Cl [GW830365A]
potency estimated from few doses (PIK3CA; compound concentrations: 100 nM and 1000 nM (sheet 'Samples'), CATDS: 0.11596893366526): 201 nM

CCN(CC)Cc1ccc(Nc2nccc(-c3cnn4ncccc34)n2)cc1 [GW780056X]
potency estimated from few doses (CDK6; compound concentrations: 100 nM and 1000 nM (sheet 'Samples'), CATDS: 6.8164228175802102E-2): 83.2 nM
potency estimated from few doses (ICK; compound concentrations: 100 nM and 1000 nM (sheet 'Samples'), CATDS: 2.9886591978346599E-2): 433 nM
potency estimated from few doses (NQO2; compound concentrations: 100 nM and 1000 nM (sheet 'Samples'), CATDS: 3.67642918881117E-2): 274 nM

Cc1cccc(Nc2nc(N[C@H]3CCNC3)ncc2C(N)=O)c1.Cl [GSK2197149A]
potency estimated from few doses (IRAK4; [1]): 1570 nM
potency estimated from few doses (JAK1; [1]): 1240 nM
potency estimated from few doses (PIK3CA; [1]): 110 nM

— publication PMC11062922 (Nature Chemical Biology, 2023)
